The source of these data is publication PMC7862700, “An all-to-all approach to the identification of sequence-specific readers for epigenetic DNA modifications on cytosine”.

Assay in all cases: DAPPL (digital affinity profiling via proximity ligation, sequencing); 10 mM Tris-HCl pH 7.5, 50 mM NaCl, 1 mM DTT, 4% glycerol, room temperature, 30 min; GST-TFs on glutathione beads, 16-mer random dsDNA library, 0.1% formaldehyde crosslink after washing; high values mean tight binding
Common to all, as to conditions: protein: recombinant; tags: N-terminal GST; dsDNA, one strand shown

Test [1] deals with T1, FLI1 (Homo sapiens, UniProt Q01543 1-452).
T1 sequence: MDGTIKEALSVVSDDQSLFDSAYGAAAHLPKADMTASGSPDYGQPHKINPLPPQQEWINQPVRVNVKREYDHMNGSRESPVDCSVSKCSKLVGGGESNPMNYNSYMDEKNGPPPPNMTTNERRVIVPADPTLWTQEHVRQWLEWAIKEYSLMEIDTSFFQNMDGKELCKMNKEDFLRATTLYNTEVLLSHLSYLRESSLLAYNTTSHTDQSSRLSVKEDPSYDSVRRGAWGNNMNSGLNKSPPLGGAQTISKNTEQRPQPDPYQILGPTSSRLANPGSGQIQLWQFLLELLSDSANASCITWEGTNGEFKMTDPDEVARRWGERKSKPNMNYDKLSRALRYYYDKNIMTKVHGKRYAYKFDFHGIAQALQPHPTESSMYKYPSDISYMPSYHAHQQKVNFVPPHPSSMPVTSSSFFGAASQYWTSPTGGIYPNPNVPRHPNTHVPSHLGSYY
The procedure, abridged:
(§1)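 Yeast served to express human transcription factors as GST fusions, which were then captured on glutathione beads and labelled with DNA barcodes. Pooled with a tag-only sample, they were incubated with 200 nmole of a 16-mer random double-stranded DNA library for 30 min at room temperature in Tris/NaCl/DTT/glycerol buffer, washed, crosslinked with 0.1% formaldehyde, ligated by proximity, amplified by PCR and sequenced. Dividing each hexamer's read frequency for a factor by its frequency for the tag-only sample gives the binding signal.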

In test [2] the target is T2, ELK1 (Homo sapiens, UniProt P19419 1-428).
T2 sequence: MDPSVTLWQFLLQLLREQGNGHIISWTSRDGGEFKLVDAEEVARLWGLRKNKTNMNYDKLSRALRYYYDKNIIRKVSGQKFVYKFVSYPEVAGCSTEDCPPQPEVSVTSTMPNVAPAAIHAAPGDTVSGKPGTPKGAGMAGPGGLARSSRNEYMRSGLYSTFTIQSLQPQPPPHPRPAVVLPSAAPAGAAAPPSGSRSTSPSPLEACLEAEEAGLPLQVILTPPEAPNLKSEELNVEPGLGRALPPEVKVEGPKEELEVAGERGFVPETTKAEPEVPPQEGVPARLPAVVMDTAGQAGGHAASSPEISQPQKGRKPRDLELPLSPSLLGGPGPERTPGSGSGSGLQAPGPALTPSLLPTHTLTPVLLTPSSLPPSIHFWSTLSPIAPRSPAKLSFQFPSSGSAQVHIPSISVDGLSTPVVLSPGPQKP
The method in brief: as §1

For test [3], the target named is T3, GABPA (Homo sapiens, UniProt Q06546 1-454).
T3 sequence: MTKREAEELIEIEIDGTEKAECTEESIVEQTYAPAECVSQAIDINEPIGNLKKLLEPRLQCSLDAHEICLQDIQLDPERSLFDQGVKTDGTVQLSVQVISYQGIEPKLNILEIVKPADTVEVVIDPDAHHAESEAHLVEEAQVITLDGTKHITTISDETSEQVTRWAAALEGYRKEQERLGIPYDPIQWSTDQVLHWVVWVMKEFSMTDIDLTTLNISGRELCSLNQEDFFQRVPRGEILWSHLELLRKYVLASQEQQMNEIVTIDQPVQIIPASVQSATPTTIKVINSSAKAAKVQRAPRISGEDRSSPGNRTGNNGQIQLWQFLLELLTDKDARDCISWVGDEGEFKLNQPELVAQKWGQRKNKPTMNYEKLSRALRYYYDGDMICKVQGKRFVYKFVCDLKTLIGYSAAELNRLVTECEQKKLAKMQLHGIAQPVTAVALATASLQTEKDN
The method in brief:
as §1

The target in test [4] is T4, ERG (Homo sapiens, UniProt P11308 1-479).
T4 sequence: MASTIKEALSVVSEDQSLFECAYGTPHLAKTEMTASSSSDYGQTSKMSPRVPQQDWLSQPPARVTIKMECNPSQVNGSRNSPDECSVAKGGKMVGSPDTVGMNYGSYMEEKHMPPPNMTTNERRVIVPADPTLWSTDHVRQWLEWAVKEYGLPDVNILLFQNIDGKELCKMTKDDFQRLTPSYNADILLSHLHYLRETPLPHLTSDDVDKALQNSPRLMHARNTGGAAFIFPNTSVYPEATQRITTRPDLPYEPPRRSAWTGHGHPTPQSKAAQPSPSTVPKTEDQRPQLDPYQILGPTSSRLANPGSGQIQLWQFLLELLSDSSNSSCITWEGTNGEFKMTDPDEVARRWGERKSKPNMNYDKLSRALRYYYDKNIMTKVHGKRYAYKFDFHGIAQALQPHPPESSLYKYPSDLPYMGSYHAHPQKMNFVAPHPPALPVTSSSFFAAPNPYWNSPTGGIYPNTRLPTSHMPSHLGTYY
The procedure, abridged: as §1

In test [5] the target is ELF1 (Homo sapiens, UniProt P32519 1-619). The procedure, abridged:
as §1

The target of test [6] is T5, EHF (Homo sapiens, UniProt Q9NZC4 1-300).
T5 sequence: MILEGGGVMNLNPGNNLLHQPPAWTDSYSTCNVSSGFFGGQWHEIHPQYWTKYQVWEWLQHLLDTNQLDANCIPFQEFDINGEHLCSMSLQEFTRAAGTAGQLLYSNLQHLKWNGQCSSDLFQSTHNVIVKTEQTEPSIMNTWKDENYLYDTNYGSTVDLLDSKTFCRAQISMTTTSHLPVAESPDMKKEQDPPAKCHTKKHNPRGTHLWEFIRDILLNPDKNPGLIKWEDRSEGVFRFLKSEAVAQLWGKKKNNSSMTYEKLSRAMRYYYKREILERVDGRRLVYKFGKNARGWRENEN
The procedure, abridged:
as §1

Test [7] concerns the target SPI1 (Homo sapiens, UniProt P17947 1-270). The method in brief:
as §1

Test [8] addresses SPIB (Homo sapiens, UniProt Q01892 1-262). The method in brief:
as §1

The target of test [9] is T6, ELK3 (Homo sapiens, UniProt P41970 1-407).
T6 sequence: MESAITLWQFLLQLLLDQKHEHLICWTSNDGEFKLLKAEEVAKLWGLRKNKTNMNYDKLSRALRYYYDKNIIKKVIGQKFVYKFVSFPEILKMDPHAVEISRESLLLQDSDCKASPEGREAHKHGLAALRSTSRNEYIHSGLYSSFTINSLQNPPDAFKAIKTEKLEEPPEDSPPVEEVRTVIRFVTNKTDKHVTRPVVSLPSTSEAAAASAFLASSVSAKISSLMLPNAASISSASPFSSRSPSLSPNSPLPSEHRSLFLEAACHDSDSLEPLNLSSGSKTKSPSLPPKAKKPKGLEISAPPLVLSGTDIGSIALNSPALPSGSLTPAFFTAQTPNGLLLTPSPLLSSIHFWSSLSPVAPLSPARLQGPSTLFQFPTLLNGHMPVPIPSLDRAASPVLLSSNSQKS
The procedure, abridged:
as §1

Sequence of ELF1 (P32519 whole entry): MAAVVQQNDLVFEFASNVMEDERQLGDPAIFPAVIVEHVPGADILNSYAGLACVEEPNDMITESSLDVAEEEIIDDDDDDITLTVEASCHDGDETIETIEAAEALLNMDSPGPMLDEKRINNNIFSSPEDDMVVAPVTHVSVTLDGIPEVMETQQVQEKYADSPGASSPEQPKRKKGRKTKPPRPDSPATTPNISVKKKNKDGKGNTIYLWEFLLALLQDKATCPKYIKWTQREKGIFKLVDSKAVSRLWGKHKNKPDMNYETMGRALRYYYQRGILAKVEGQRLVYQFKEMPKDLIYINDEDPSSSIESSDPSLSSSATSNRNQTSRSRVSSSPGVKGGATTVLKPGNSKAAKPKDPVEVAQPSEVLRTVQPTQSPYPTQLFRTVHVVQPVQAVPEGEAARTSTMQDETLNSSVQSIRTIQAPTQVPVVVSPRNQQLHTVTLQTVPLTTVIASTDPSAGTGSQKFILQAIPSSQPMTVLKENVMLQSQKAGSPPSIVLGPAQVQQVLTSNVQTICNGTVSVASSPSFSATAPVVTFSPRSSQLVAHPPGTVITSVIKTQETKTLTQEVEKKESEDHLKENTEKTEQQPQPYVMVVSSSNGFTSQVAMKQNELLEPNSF
Sequence of SPIB (Q01892 whole entry): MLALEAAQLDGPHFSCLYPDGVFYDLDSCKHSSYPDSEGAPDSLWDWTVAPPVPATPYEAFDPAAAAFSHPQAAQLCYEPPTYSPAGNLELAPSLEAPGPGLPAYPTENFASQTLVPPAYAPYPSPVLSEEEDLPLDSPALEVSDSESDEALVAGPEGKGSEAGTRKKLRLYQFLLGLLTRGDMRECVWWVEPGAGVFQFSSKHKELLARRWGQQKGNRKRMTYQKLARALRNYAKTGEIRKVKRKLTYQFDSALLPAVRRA

CCTTTT: the binding signal in test [1] was 1.49 fold enrichment (6-mer frequency, TF over GST control); in test [2], 1.46 fold enrichment (6-mer frequency, TF over GST control); in test [3], 1.46 fold enrichment (6-mer frequency, TF over GST control); in test [4] it was 1.56 fold enrichment (6-mer frequency, TF over GST control); in [5], 1.52 fold enrichment (6-mer frequency, TF over GST control); in test [6] it was 1.49 fold enrichment (6-mer frequency, TF over GST control). The binding signal in test [7] is 2.05 fold enrichment (6-mer frequency, TF over GST control); in [8], 1.67 fold enrichment (6-mer frequency, TF over GST control); in test [9], 1.64 fold enrichment (6-mer frequency, TF over GST control).

In the case of ACCCAT, the binding signal in test [1] is 1.18 fold enrichment (6-mer frequency, TF over GST control); in test [2], 1.21 fold enrichment (6-mer frequency, TF over GST control); in test [3], 1.33 fold enrichment (6-mer frequency, TF over GST control); in [4], 1.23 fold enrichment (6-mer frequency, TF over GST control); in [5], 1.25 fold enrichment (6-mer frequency, TF over GST control); in test [6] it was 1.16 fold enrichment (6-mer frequency, TF over GST control). Also, the binding signal is 1.17 fold enrichment (6-mer frequency, TF over GST control) in test [7]; 1.33 fold enrichment (6-mer frequency, TF over GST control) in test [8]; 1.24 fold enrichment (6-mer frequency, TF over GST control) in test [9].

For the sequence CGACTC, the binding signal in test [1] was 1.37 fold enrichment (6-mer frequency, TF over GST control); in test [2], 1.42 fold enrichment (6-mer frequency, TF over GST control); in [3], 1.53 fold enrichment (6-mer frequency, TF over GST control); in [4], 1.39 fold enrichment (6-mer frequency, TF over GST control); in [5] it was 1.45 fold enrichment (6-mer frequency, TF over GST control); in test [6] it was 1.43 fold enrichment (6-mer frequency, TF over GST control). In addition, the binding signal was 1.35 fold enrichment (6-mer frequency, TF over GST control) in test [7]; 1.56 fold enrichment (6-mer frequency, TF over GST control) in [8]; 1.43 fold enrichment (6-mer frequency, TF over GST control) in test [9].

On to TACCCT, for which the binding signal in test [1] was 1.33 fold enrichment (6-mer frequency, TF over GST control); in test [2], 1.34 fold enrichment (6-mer frequency, TF over GST control); in test [3] it was 1.21 fold enrichment (6-mer frequency, TF over GST control); in test [4], 1.31 fold enrichment (6-mer frequency, TF over GST control); in [5] it was 1.36 fold enrichment (6-mer frequency, TF over GST control); in test [6], 1.38 fold enrichment (6-mer frequency, TF over GST control). Also, the binding signal in test [7] was 1.36 fold enrichment (6-mer frequency, TF over GST control); in [8], 1.3 fold enrichment (6-mer frequency, TF over GST control); in test [9], 1.41 fold enrichment (6-mer frequency, TF over GST control).

With GTCTCC, the binding signal was 1.45 fold enrichment (6-mer frequency, TF over GST control) in [1]; 1.5 fold enrichment (6-mer frequency, TF over GST control) in [2]; 1.52 fold enrichment (6-mer frequency, TF over GST control) in test [3]; 1.26 fold enrichment (6-mer frequency, TF over GST control) in [4]; 1.39 fold enrichment (6-mer frequency, TF over GST control) in [5]; 1.4 fold enrichment (6-mer frequency, TF over GST control) in test [6]. In addition, the binding signal was 1.52 fold enrichment (6-mer frequency, TF over GST control) in test [7]; 1.43 fold enrichment (6-mer frequency, TF over GST control) in test [8]; 1.56 fold enrichment (6-mer frequency, TF over GST control) in test [9].

For the sequence TTACTT, the binding signal in [1] is 1.44 fold enrichment (6-mer frequency, TF over GST control); in test [2] it was 1.53 fold enrichment (6-mer frequency, TF over GST control); in test [3], 1.44 fold enrichment (6-mer frequency, TF over GST control); in [4] it was 1.44 fold enrichment (6-mer frequency, TF over GST control); in test [5] it was 1.53 fold enrichment (6-mer frequency, TF over GST control); in test [6], 1.58 fold enrichment (6-mer frequency, TF over GST control). For the same sequence, the binding signal was 1.59 fold enrichment (6-mer frequency, TF over GST control) in [7]; 1.58 fold enrichment (6-mer frequency, TF over GST control) in [8]; 1.64 fold enrichment (6-mer frequency, TF over GST control) in test [9].

For AACTTA, the binding signal was 1.28 fold enrichment (6-mer frequency, TF over GST control) in test [1]; 1.24 fold enrichment (6-mer frequency, TF over GST control) in [2]; 1.32 fold enrichment (6-mer frequency, TF over GST control) in test [3]; 1.18 fold enrichment (6-mer frequency, TF over GST control) in test [4]; 1.27 fold enrichment (6-mer frequency, TF over GST control) in [5]; 1.34 fold enrichment (6-mer frequency, TF over GST control) in test [6]. For the same sequence, the binding signal in test [7] is 1.23 fold enrichment (6-mer frequency, TF over GST control); in test [8], 1.23 fold enrichment (6-mer frequency, TF over GST control); in test [9] it was 1.26 fold enrichment (6-mer frequency, TF over GST control).

With TATTTA, the binding signal is 1.48 fold enrichment (6-mer frequency, TF over GST control) in test [1]; 1.5 fold enrichment (6-mer frequency, TF over GST control) in test [2]; 1.39 fold enrichment (6-mer frequency, TF over GST control) in [3]; 1.38 fold enrichment (6-mer frequency, TF over GST control) in test [4]; 1.42 fold enrichment (6-mer frequency, TF over GST control) in test [5]; 1.43 fold enrichment (6-mer frequency, TF over GST control) in [6]. Further, the binding signal was 1.46 fold enrichment (6-mer frequency, TF over GST control) in test [7]; 1.39 fold enrichment (6-mer frequency, TF over GST control) in [8]; 1.61 fold enrichment (6-mer frequency, TF over GST control) in test [9].
